# Assay outcomes (PubChem BioAssay)
# IP6K1 inh: blocks human inositol hexakisphosphate kinase 1; IP6K1 kinase, ADP-Glo luminescence, 2 h; hits give low values; activity change, % (series mostly up to about 58 µM); 140,000 compounds, 0.81% hits; AID 1645851; in the data active = activity change below about -25%; also: % is scaled to controls: 0 for no effect and ±100 for the full control effect
#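 ADP-Glo luminescence measures ADP made by human IP6K1 during a 2 h RT reaction with ATP/IP6 (mix at 1.3 mM/130 uM); top library doses 57.5 and 19.1 uM final.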
# KDM5B inhibitor: inhibitors of human KDM5B histone demethylase. KDM5B demethylase, FDH-coupled NADH fluorescence (FDH is formaldehyde dehydrogenase). Q9UGL1. 220,000 compounds, 2.6% hits. Potency, µM (series often up to 57.7 µM), usual class: inhibitors. AID 1347165; also: potency is read from the fitted curve at half-maximal effect; 0% is about no effect; nearly all actives have a fitted effect of over 70% in size
#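 Compound dilutions met 200 nM (final) KDM5BΔAP for 10 min at room temperature before substrate addition. The substrate mix held 12.5 µM H3K4me3 with cofactors 25 µM α-ketoglutarate and 50 µM Fe²⁺. NADH signal gain over 30 min defined activity.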
# SNCA viab count: counter-screen for SNCA expression inhibitors: cell viability. HEK-293-SNCA-luc viability, GF-AFC fluorescence, 24 h. Potency, µM (titrated, usually from 57.1 µM), for the others: top-dose activity change, negative = cytotoxicity, most hits filed as cytotoxic. 150,000 compounds, 0.12% hits;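 also: potency is read from the fitted curve at half-maximal effect; 0% = DMSO-treated cells and -100% = medium-only wells without cells; nearly all actives have a fitted effect of over 30% in size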
#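 HEK-293-SNCA-luc cells (1500/well) plated 24 h, then exposed 24 h to a dilution series; GF-AFC added 30 min at 37C, fluorescence 405/540 nm; normalised to medium-only and DMSO wells, Hill fit.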
# SNCA expr inh: inhibitors of alpha-synuclein (SNCA) gene expression; HEK-293 SNCA-luciferase knock-in, luminescence, 24 h; Potency, µM (highest dose often 57.2 µM), inactives show top-dose activity change, negative = inhibition, usual class: inhibitors; 140,000 compounds, 0.17% hits;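 also: potency is read from the fitted curve at half-maximal effect; plate controls were DMSO cells for no effect and cell-free wells for full effect; nearly all actives have a fitted effect of over 45% in size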
# * marks the source's active call; other numbers are inactive results; i = inactive; ? = inconclusive; . = not tested or not shown; [ ] = dose if it differs, or a comment. Shown are actives, neighbours in structure and some others; about 2.8% of the full set was active somewhere. Unless noted, calls follow the shape of the dose curve; as a rule, active = well fitted curve in the direction sought with a large enough effect; inconclusive = small, poorly fitted or top-dose-only effect, or another doubt; inactive = no such curve, though single readings can be large; an effect the other way counts as inactive or inconclusive.
SMILES,IP6K1 inh,KDM5B inhibitor,SNCA viab count,SNCA expr inh
Brc1ccc(-c2ccnc3nc(-c4ccco4)nn23)s1,-11,28µM*,-7%,1%
CCc1noc(-c2cccn3c(CNC(=O)c4cccc(C)c4)nnc23)n1,16,28µM*,4%,?
COCCNC(=O)c1nc2c(o1)CCN(Cc1cccc(F)c1F)CC2,6,?,3%[87.6 µM],13%[87.6 µM]
O=c1cc(-c2ccncc2)oc2c(-c3ccc(CO)cc3)nccc12,-8,35µM*,3%[87.6 µM],-23%[87.6 µM]
COc1cccc(NC(=O)c2nn(-c3cccc(OC)c3)c(=O)c3ccccc23)c1,.,i,.,.
O=C(CCNc1cnc2cnccn12)NCc1ccc(F)c(Cl)c1,14,25µM*,31%,37%
CC(=O)N1CC(CO)C2(CCN(Cc3cccc(C#N)c3)CC2)C1 (stereo not drawn),6,i,0%,8%
COc1ncccc1-c1cnc2[nH]cc(CC(=O)NCc3ccco3)c2c1,-19,35µM*,-9%[87.6 µM],14%[87.6 µM]
COc1cccc(NC(=O)C2(C)CCc3cnc(N4CCOCC4)nc32)c1 (stereo not drawn),12,28µM*,-10%[87.6 µM],-11%[87.6 µM]
N#Cc1ccc(CN2CCC[C@H]2c2nc(-c3ccnc(N4CCOCC4)c3)no2)cc1,10,35µM*,-14%[87.6 µM],0%[87.6 µM]
COc1ccc(OCC2(C)COc3ccc(C(=O)NCC(C)C)cc3N2)cc1 (stereo not drawn),-1,25µM*,-1%[87.6 µM],?
O=C(Nc1cnc(-c2cccc(Cl)c2)nc1)c1cc(F)cc(F)c1,4,25µM*,-15%,29%
Cc1ccc(NCc2cccn2-c2nnc(N3CCC(C(=O)NCc4ccc(OC(C)C)cc4)CC3)s2)cc1,-10,?,-8%,?
Cc1nn(-c2ccc(C(F)(F)F)cc2)c(C)c1[C@@H]1C=C[C@@H](NC(=O)c2ccc(N(C)C)cc2)C1,10,32µM*,-3%,15%
Cc1cccc(C(=O)N2CCCC(c3noc(-c4cc5c(=O)[nH]c(C)cn5n4)n3)C2)c1 (stereo not drawn),0,i,-11%,?
O=C(NCc1cc(F)ccc1F)c1cccnc1N1CC2CC(C1)[C@H]1CCCC(=O)N1C2 (stereo partly drawn),16,32µM*,-12%,6%
C1CCC(CN2CCn3c(nnc3C3CCCNC3)C2)CC1 (stereo not drawn),5,25µM*,-30%,-28%
CCC(=O)N1CCc2cc(Br)cc(S(=O)(=O)NCCCN(CC)Cc3ccccc3)c21,.,i,.,.
CC(C)(C)NC(=O)COC(=O)c1cc(=O)c2ccccc2o1,.,i,.,.
O=C(CN1CCOCC1)NCc1ccc(F)cc1,.,i,.,.
COc1ccc(Cl)cc1-c1ccc2c(c1)C(=O)N1CCN(C(=O)CN)C[C@H]1C(=O)N2,26,35µM*,-4%[87.6 µM],-8%[87.6 µM]
Cn1c(=O)c2c(ncn2CCCC(=O)Nc2cccc(N3CCCC3=O)c2)n(C)c1=O,.,i,.,.
COc1ccc(-c2ccc3nnc(CNC(=O)c4cccn4C)n3n2)cc1,-7,28µM*,7%,37%
Cc1cc(N2CCN(S(=O)(=O)c3ccccc3F)CC2)nc(C(C)C)n1,.,i,.,.
COc1cc(OC)c2c(C)c(CC(=O)NCCc3cccc(F)c3)c(=O)oc2c1,.,i,.,.
SMILES,IP6K1 inh,KDM5B inhibitor,SNCA viab count,SNCA expr inh
O=C(NC1CCCCCC1)c1ccc2c(Cl)c3c(nc2c1)CCC3,.,i,.,.
OCc1ccc(CN2C[C@H](O)C[C@H]2c2nc(-c3ccccc3)no2)o1,2,?,-8%[87.6 µM],109%[87.6 µM]
COC(=O)CNC(=O)c1nc(C(C)(C)C)c2ccccn12,-8,126µM*,14%[87.6 µM],37%[87.6 µM]
C#CCNC(=O)c1nc(-c2ccc(Cl)cc2)c2cnccn12,0,40µM*,12%[87.6 µM],-1%[87.6 µM]
CCOC(=O)C1CCCN(C(=O)c2ccc3c(c2)sc2nc(-c4ccc(C)cc4C)cn23)C1 (stereo not drawn),-3,i,-12%,33%
O=c1cc(N2CCOCC2)oc2c(-c3ccncc3)nccc12,-5,35µM*,-1%[87.6 µM],-8%[87.6 µM]
CN(C)C(=O)c1cc2c(s1)CCC(C(=O)N1CCN(c3ccccn3)CC1)C2 (stereo not drawn),8,28µM*,9%,-18%
COCC(C)n1c(C)cc(C(=O)COC(=O)Cn2cnc3c2c(=O)n(C)c(=O)n3C)c1C (stereo not drawn),.,i,.,.
COCC1CN(C)CC12CCN(Cc1cc(C)nn1C)CC2 (stereo not drawn),-3,i,-4%,-4%
S=C(NCCc1ccc(Cl)cc1Cl)NC1CC2CCC1C2 (stereo not drawn),.,i,.,.
Cc1ccc(NC(=O)c2cc(NC(=O)C3CC3)cc3nc(C)ccc23)cc1,-2,?,5%,4%
COc1ccc(-n2cc(CN3CCC(CO)CC3)c(-c3cccc(F)c3)n2)cc1,18,?,-4%,1%
C=CC(C)(O)CC/C=C(\C)COC1O[C@H](CO)[C@@H](O)[C@H](O)[C@H]1O (stereo partly drawn),-34*,.,?,.
Cc1cccc(-n2nc(-c3c(C)nc4scc(CC(=O)NCCC(C)C)n4c3=O)cc2C)c1,9,25µM*,-6%,-17%
CCC(C)Nc1ccc2nncn2n1 (stereo not drawn),1,28µM*,10%,11%
Cc1nc(C2(C)CCN(C(=O)c3ccc(Cc4c(C)noc4C)o3)CC2)no1,-9,i,-4%,-10%
COCC(=O)N[C@H]1CCN(C(=O)COC)[C@H](C(=O)N[C@H](Cc2c[nH]c3ccccc23)C(=O)OC)C1,-5,22µM*,14%,1%
Cc1ccc(CNC(=O)c2ccc(-c3ccc(N4CCCCC4)nc3)cc2)o1,-3,20µM*,-13%,4%
CN(C)C(=O)NC1CCN(Cc2cccc(-c3ccc(F)c(F)c3)c2)CC1,23,.,.,.
O=C(Cc1cccc(Cl)c1)NC1CCN(c2cc(-c3cccs3)[nH]n2)C1 (stereo not drawn),10,4µM*,-3%,2%
O=c1c2nc(-c3ccsc3)ccc2ncn1Cc1ccccc1,4,40µM*,-14%[87.6 µM],58%[87.6 µM]
Cc1ccc(-c2cccc(CN3CCCC3C(=O)NC3CCCC3)c2)cc1Cl (stereo not drawn),3,.,.,.
COc1ccc(Br)cc1/C=C/C(=O)OC1CCCCC1=O (stereo not drawn),.,i,.,.
CN1CCCC2(C1)CN(C)c1ccc(C(=O)NCCOc3ccccc3)cc12 (stereo not drawn),0,40µM*,4%[87.6 µM],-2%[87.6 µM]
CN(C)c1cccc(C(=O)NNC(=O)c2ccccc2F)c1,.,i,.,.
